AC50 and outcome data for 13 compounds are collected here from PubChem BioAssay (EPA / NIEHS).

“And” between values parts separate entries of the source, which are not always exact repeats. Identical values can stand only once. Records with an inconclusive call do not appear. Some structures have more than one record in an assay (separate samples or runs), and their calls can disagree. The source made the active and inactive calls. The calls were made as follows: active = hit-call score of the fitted dose curve at least 0.9, where 1 is the maximum; inconclusive = response in the unintended direction; inactive = score below 0.9.

human CYP2J2, CYP2J2 (gene 1573), sequence (P51589 whole entry, looked up): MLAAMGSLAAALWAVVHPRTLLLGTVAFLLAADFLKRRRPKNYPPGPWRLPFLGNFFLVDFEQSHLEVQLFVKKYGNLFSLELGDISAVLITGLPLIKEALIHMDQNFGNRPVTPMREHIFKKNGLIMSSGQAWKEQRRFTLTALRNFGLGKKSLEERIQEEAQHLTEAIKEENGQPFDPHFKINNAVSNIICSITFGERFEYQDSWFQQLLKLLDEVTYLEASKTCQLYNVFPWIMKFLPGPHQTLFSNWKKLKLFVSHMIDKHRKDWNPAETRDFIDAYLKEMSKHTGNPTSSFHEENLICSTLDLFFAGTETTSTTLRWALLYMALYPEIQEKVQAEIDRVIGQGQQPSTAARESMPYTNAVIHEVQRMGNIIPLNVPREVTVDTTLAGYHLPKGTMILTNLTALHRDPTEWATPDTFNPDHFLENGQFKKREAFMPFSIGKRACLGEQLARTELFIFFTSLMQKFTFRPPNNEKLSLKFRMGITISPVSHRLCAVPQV

This test has as its target human CYP2J2, CYP2J2 (gene 1573) (UniProt P51589). Briefly: NVS_ADME_hCYP2J2: NovaScreen (NVS) CYP450-related Enzyme Activity (ADME) Assay for human CYP2J2 (AID 2283106). The protocol: NVS_ADME_hCYP2J2 is a biochemical, single-readout assay that uses extracted gene-proteins in a cell-free assay. Measurements were taken 1 hour after chemical dosing in a 96-well plate.NVS_ADME_hCYP2J2 is one of one assay component(s) measured or calculated from the NVS_ADME_hCYP2J2 assay. It is designed to make measurements of enzyme activity, a form of enzyme reporter, as detected with fluorescence intensity signals by Fluorescence technology.Data from the assay component NVS_ADME_hCYP2J2 was analyzed into 1 assay endpoint. This assay endpoint, NVS_ADME_hCYP2J2, was analyzed in the positive analysis fitting direction relative to Acetonitrile as the negative control and baseline of activity. Using a type of enzyme reporter, loss-of-signal activity can be used to understand changes in the enzymatic activity as they relate to the gene CYP2J2. Furthermore, this assay endpoint can be referred to as a primary readout, because this assay has produced multiple assay endpoints where this one serves a enzymatic activity function. To generalize the intended target to other relatable targets, this assay endpoint is annotated to the cyp intended target family, where the subfamily is xenobiotic metabolism.
Binding assays used specific radioligands (tritiated, iodinated) with non-radioactive competitive displacement ligands in agonist or antagonist protocols (as indicated) and various reference compounds and inhibitors to titrate specific binding to receptors and transporters. Most enzyme assays (CYPs, kinases, phosphatases, proteases, HDACs) used recombinant protein and specific substrates (fluorescence mostly, some colorimetric and radioactive) and inhibitors, followed by a biochemical separation of substrate and product. All assays for the biochemical HTS were initially run in duplicate at a single concentration (10 uM for CYP450 assays and 25 uM for all others). Assay-chemical combinations meeting a pre-defined threshold (e.g., 30% inhibition and other criteria defined below) were then run in singleton concentration-response format with maximum concentration of 20 uM for CYPs and 50 uM for all others. Each assay was run with positive and negative controls, and concurrent controls on every plate. The follow-up (secondary) screen tested active chemical-pairs in concentration series, as well as a few additional assays not tested in the primary screen, some selected negative inactives, and several cases re-run in the concentration series for confirmatory purposes.
As to `CCN(CC)CCOc1ccc(C(=C(Cl)c2ccccc2)c2ccccc2)cc1`, the concentration at half-maximal activity (AC50) is 4.08 µM (active) and 7.21 µM (active); the compound was classed as inactive.

On to `CCCCOCCOCCOCc1cc2c(cc1CCC)OCO2`, for which the AC50 was 116 nM (active).

Consider `C[C@]12CC[C@@H]3c4ccc(O)cc4CC[C@H]3[C@@H]1CC[C@@H]2O`, for which the outcome was inactive. `Oc1ccc(C(c2ccc(O)cc2)C(Cl)(Cl)Cl)cc1`: the AC50 is 2990 nM (active).

For `C#C[C@]1(O)CC[C@H]2[C@@H]3CCc4cc(O)ccc4[C@H]3CC[C@@]21C`, the AC50 is 878 nM (active) and 2.68 µM (active) and 672 nM (active). As to `CCSC(=O)N(CC(C)C)CC(C)C`, the concentration at half-maximal activity (AC50) is 1400 nM (active). `C=CCOC(Cn1ccnc1)c1ccc(Cl)cc1Cl` (centres undefined): the AC50 was 166 nM (active). As for `N#CSCSc1nc2ccccc2s1`, the half-maximal activity concentration (AC50) is 466 nM (active). For `CC(C)(c1ccc(O)cc1)c1ccc(O)cc1`, the concentration at half-maximal activity (AC50) is 4930 nM (active).

With `CCOC(=O)NCCOc1ccc(Oc2ccccc2)cc1`, the result was inactive. As for `Cc1nn(C)c(Oc2ccccc2)c1C=NOCc1ccc(C(=O)OC(C)(C)C)cc1`, the concentration at half-maximal activity (AC50) is 5240 nM (active). In the case of `O=c1c(-c2ccc(O)cc2)coc2cc(O)cc(O)c12`, the half-maximal activity concentration (AC50) is 979 nM (active) and 1.06 µM (active) and 443 nM (active). On to `C#CCOC(=O)[C@@H](C)Oc1ccc(Oc2ncc(Cl)cc2F)cc1`, for which the AC50 was 189 nM (active).

Broadly, the AC50 is the concentration giving half of the maximal activity seen.
